# Compound activity (PubChem)
# Hits are enriched below; roughly 2.9% of the tested compounds scored in any of these assays.
# SMARCA2 activ – SMARCA2 (BRM) function activators, primary screen, cell-based, luminescence, high throughput. MG213 cells, MMTV-luciferase reporter, dexamethasone, overnight. 370,000 tested, 1% active. activation, % at 9.1 µM. AID 652017, 2013; in the data active = activation above about 7.8%;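 note: 0% = vehicle wells and 100% = reference activator wells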
# proKLK7 act – proKLK7 zymogen activators, primary screen, biochemical, fluorescence intensity; Kallikrein-7 (Homo sapiens), P49862; purified proKLK7, EDANS-DABCYL substrate fluorescence; 100% is mature enzyme control, 0% vehicle; activation, % at 7 µM; 370,000 tested, 0.9% active; AID 652039, 2013;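 active = activation above the mean of all tested compounds plus 3 SD, computed per campaign excluding outliers beyond control limits, cut at about 13% in these data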
# Target sequence (P49862 whole entry, looked up): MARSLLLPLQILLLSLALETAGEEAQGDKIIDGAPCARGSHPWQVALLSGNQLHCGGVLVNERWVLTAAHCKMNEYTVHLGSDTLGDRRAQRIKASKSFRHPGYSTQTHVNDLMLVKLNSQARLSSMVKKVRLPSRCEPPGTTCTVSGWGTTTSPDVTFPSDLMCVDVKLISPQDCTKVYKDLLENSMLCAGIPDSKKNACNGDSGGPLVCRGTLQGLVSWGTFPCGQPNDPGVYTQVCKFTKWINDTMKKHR
# FAS TE block – FAS thioesterase domain inhibitors, primary screen, biochemical, fluorescence intensity, uHTS; inhibition, % at 15 µM; Fatty acid synthase (Homo sapiens), P49327; 360,000 tested, 0.67% active; recombinant FAS-TE, OMFH fluorogenic substrate, fluorescence endpoint; AID 602261, 2012;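 active = compounds whose normalised, plate-corrected inhibition of enzyme fluorescence in the single-dose primary screen is 50% or more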;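 note: 0% = DMSO with enzyme and 100% = substrate without enzyme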
# FXN GAA850 act – FXN promoter activators, primary screen, cell-based, luciferase luminescence, HEK293 lucGAA850; HEK293 lucGAA850 FXN promoter luciferase reporter, 24 h; percent of 10 µM SAHA response; activation, % at 6 µM; 360,000 tested, 0.56% active;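 active = activation above the average of all compounds screened plus 3 SD, cutoff fixed separately per campaign, cut at about 7.5% in these data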;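 note: 0% = DMSO wells and 100% = 10 µM SAHA wells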
# SMARCA2 act conf – SMARCA2 (BRM) function activators, confirmation, cell-based, luminescence, triplicate; shares compounds with SMARCA2 activ; MG213 cells, MMTV-luciferase with dexamethasone, overnight; MG213 cells expressing E1A, Rb sequestered; DMSO wells 0%, reference activator 100%; activation, % at 9.1 µM; 3,500 tested, 30% active; AID 652260, 2013;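 active = activation above its plate's cutoff, the mean activation of tested wells plus 3 SD, cut at about 7.9% in these data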
# GAL4-VP16 Luc – GAL4-VP16 luciferase reporter activation, counter-screen for SMARCA2 (BRM) activator project, cell-based, pG5luc, luminescence, high throughput; shares compounds with SMARCA2 activ; HEK293 GAL4-VP16 pG5luc reporter; scaled: DMSO wells 0%, SAHA wells 100%; activation, % at 9.1 µM; 3,500 tested, 41% active;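 active = activation above the solvent-only control well mean plus 3 SD, averaged across control plates, cut at about 5.2% in these data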
# Numbers without * were called inactive; nt = no result given.
SMILES,SMARCA2 activ,proKLK7 act,FAS TE block,FXN GAA850 act,SMARCA2 act conf,GAL4-VP16 Luc
Cc1ccc(O)c(NC(=O)c2noc(C(C)C)c2[N+](=O)[O-])c1,9.0*,0,-3,0,6,1
CC#CCN1c2ccccc2[C@]23C[C@@H](C(=O)OC)N(C(=O)c4ccco4)C2=NC(C(=O)OC)=C(C(=O)OC)[C@H]13,1,0,-9,1,nt,nt
COc1cc(Cl)c(CNC[C@H]2O[C@@H](n3ccc(=O)[nH]c3=O)[C@H](O)[C@@H]2O)c(Cl)c1O,10*,0,-8,1,0,1
Cc1ccc(-n2ncc3c2ncn2c(C)nnc32)cc1C,9.0*,0,-3,7,6,10*
O=C(Nc1cccc(NC(=O)c2ccccc2Cl)c1)c1ccco1,0,0,-5,-1,nt,nt
O=c1[nH][nH]c2c1[C@H](c1ccc(Cl)cc1)O[C@H](C1CCCC1)C2,-1,0,-33,nt,nt,nt
COc1cccc(C2/C(=C(\O)c3ccc(OC)c(OC)c3)C(=O)C(=O)N2c2cc(C)on2)c1 (centres undefined),-3,1,-4,2,nt,nt
CCCOc1ccc(/C(O)=C2\C(=O)C(=O)N(c3ccccn3)C2c2ccccc2F)cc1C (centres undefined),15*,3,0,5,5,4
O=C(c1cc(-c2ccccc2O)on1)N1CCc2ccccc2C1,8.6*,0,6,0,2,1
CC(C)(C)NC(=O)NC(=O)COc1ccccc1C#N,9.7*,0,-1,-2,3,12*
c1ccc(-c2nnc(-c3ccco3)o2)cc1,8.4*,0,-5,2,7,9.0*
Cc1nc(SC(C(N)=O)c2ccccc2)c(C#N)c(C)c1C (centres undefined),8.3*,0,40,1,3,2
CC(=O)N1C[C@@H](CO)[C@@H](N(C)C(=O)/C=C/c2ccccc2)C[C@H]1c1ccccc1,-3,1,nt,nt,nt,nt
CCc1ccc(OCC(=O)Nc2ccc(-c3nc4ccccc4o3)c(O)c2)cc1,0,0,2,0,nt,nt
Oc1ccc(NC(=S)N=Nc2c(O)[nH]c3ccccc23)cc1,9.7*,0,-2,-1,4,15*
C/C(N)=C(/C#N)C(=O)CSc1nnc(Nc2cccc(C)c2)s1,8.3*,0,-2,2,7,6.2*
CCOc1ccc2ncc(S(=O)(=O)c3ccccc3)c(N3CCC4(CC3)OCCO4)c2c1,-2,0,nt,nt,nt,nt
Nc1c2c3c(sc2nc(=O)n1N)CCCC3,1,0,0,1,nt,nt
Cc1c(C)c2c(OCC(=O)NC3CC3)cc3c(c2oc1=O)CCC(C)(C)O3,-2,-9,0,0,nt,nt
COc1ccc(-c2nnc(-c3ccc(N(C)C)cc3)o2)cc1,16*,-4,-6,2,12*,1
CCn1c2ccccc2c2cc(NC(C)=O)ccc21,7,1,-4,0,nt,nt
C=CCNc1nc2cc(-c3ccccc3OC)sc2c(=O)n1C,4,0,0,4,nt,nt
O=C(NCC1CCCN1S(=O)(=O)c1cccs1)c1ccccc1F (centres undefined),8.4*,0,-4,2,-5,2
COc1ccc(-c2csc(C(O)c3ccc(F)cc3)n2)cc1 (centres undefined),0,0,6,0,nt,nt
COC(=O)c1c(C)[nH]c(C(=O)CN2C(=O)C3CC=CCC3C2=O)c1C (centres undefined),9.0*,0,-5,3,6,5
SMILES,SMARCA2 activ,proKLK7 act,FAS TE block,FXN GAA850 act,SMARCA2 act conf,GAL4-VP16 Luc
COc1cccc(CC(NC(C)=O)C(=O)NC2CCN(c3c4c(nc5ncnn35)CCC4)CC2)c1 (centres undefined),8.4*,0,-2,0,-2,0
CN(C)C(=O)CCc1ccc2c3c([nH]c2c1)[C@]1(CCC2CCCC2)[C@@H](C(=O)N2CCOCC2)C[C@H](CC(=O)NCCc2ccccn2)C(=O)N1CC3,8.0*,0,14,-1,-5,1
Cc1nc(-c2ccc(NC(=O)C3CC3)cc2)cs1,8.2*,0,-5,4,9.7*,8.9*
Cc1ccc(-c2ccc(/C=N/NC(N)=S)o2)cc1,6,0,18,3,nt,nt
COC(=O)c1ccc(OC(=O)CS(=O)c2ccccc2[N+](=O)[O-])cc1 (centres undefined),3,-1,29,1,nt,nt
CCCCc1ccc(NC(=O)CC(C)C)cc1,9.7*,0,20,3,4,4
CC1(C)CC(=O)/C(=C(\O)c2ccccc2)C(=NCCc2ccccc2)C1,-2,-1,-6,0,nt,nt
CCOc1ccc(NC(=O)c2ccco2)cc1S(=O)(=O)N1CCCC1,-1,0,-6,2,nt,nt
Fc1cnc(Cl)nc1N1CCN(c2ccccc2)CC1,1,0,5,0,nt,nt
Nc1cc(=O)[nH]c(SCc2nnnn2-c2ccc(Cl)cc2)n1,9.4*,0,-13,-2,3,0
C/C(N)=C(\C#N)C(=O)NCc1ccccn1,-1,0,-9,-1,nt,nt
c1ccc(-c2ccc(-c3ccncn3)cc2)cc1,9.1*,2,-4,2,5,7.6*
O=C(O)/C=C/C(=O)c1ccc2c(c1)CCc1ccccc1-2,11*,0,8,-2,7,6.5*
CCOc1cc(CNc2ccc(N3CCN(C(C)=O)CC3)cc2)cc(Br)c1OC,8.6*,1,7,1,2,0
Cc1cc(Nc2ccc(Cl)cc2)nc(-c2ccccc2O)n1,2,0,27,3,nt,nt
CC(O)(c1cccnc1)c1nc(-c2ccc(S(C)(=O)=O)cc2)cs1 (centres undefined),1,0,-9,0,nt,nt
CC(C)c1cccc(-c2csc(C(O)c3ccco3)n2)c1 (centres undefined),9.2*,-2,9,5,6,4
CC(=O)c1sc(NC(=O)c2ccc(C(C)(C)C)cc2)nc1C,8.2*,0,1,6,8.0*,18*
Cc1cccnc1NC(=O)/C=C/c1ccc2c(c1)OCO2,2,1,-9,4,nt,nt
CCn1nc(C)c(CNC(=O)Nc2ccc3c(c2)OCO3)c1C,9.3*,0,-3,2,1,3
COc1ccc(C2=NN(C(=O)CSc3nnc(C)c(=O)n3N)C(c3ccco3)C2)cc1 (centres undefined),13*,0,-4,2,2,1
COc1cccc(/C=N/NC(=S)NCc2ccco2)c1OC,0,-1,5,3,nt,nt
O=C(c1cc2nc(-c3ccco3)cc(C(F)(F)F)n2n1)N1CCCCCC1,4,4,-2,7,nt,nt
COc1ccc(NS(=O)(=O)c2cccc(Cl)c2Cl)cc1S(=O)(=O)N1CCCCC1,-2,-2,1,1,nt,nt
